Laboratory results from PubChem BioAssay (Tox21).
Records with an inconclusive call do not appear. A call without a number means that no potency is given here. A number with no mark means an inactive call. The source made the active and inactive calls. Unless noted, the call rests on the fitted dose curve; in most records, active means well fitted curve in the direction sought with a large enough effect in the repeat runs; inconclusive means weak or mixed curves; inactive means no such curve, though single readings can be large; an effect the other way counts as inactive or inconclusive.

How the values were obtained:
[1] = qHTS assay to identify small molecule antagonists of the estrogen related receptor (ERR) signaling pathway from Tox21 library - cell viability counter screen (AID 1224834); further: nearly all actives have a fitted effect of over 30% in size; further: potency means the concentration at half of the fitted maximal effect
Procedure, shortened: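 In this quantitative HTS format, ERR cells receive compounds in DMSO and are incubated for 17.5 h at 37 C. Live-cell protease activity is then detected with CellTiter-Fluor.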

[2] = target: Luciferin 4-monooxygenase (Photinus pyralis) (UniProt P08659); experiment: qHTS assay to identify small molecule inhibitors of firefly luciferase (AID 1224835); further: nearly all actives have a fitted effect of over 25% in size; further: potency means the concentration at half of the fitted maximal effect
Procedure, shortened: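 Inhibition of purified Photinus luciferase is measured by luminescence. Substrate levels (D-luciferin, ATP) sit at their KM values. Each compound is tested in a concentration series.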

[3] = qHTS assay to identify small molecule agonists of the constitutive androstane receptor (CAR) signaling pathway - cell viability counter screen (AID 1224836); further: series mostly up to about 92 µM; nearly all actives have a fitted effect of over 45% in size
Procedure, shortened: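 HepG2-CYP2B6-hCAR, 2500 cells/well, 4 h pre-incubation; cpd 15 conc + PK11195 0.75 uM final; 23 h, 37 C/5% CO2; CellTiter-Fluor, fluorescence.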

[4] = qHTS assay to identify small molecule antagonists of the constitutive androstane receptor (CAR) signaling pathway - cell viability counter screen (AID 1224837); further: series mostly up to about 92 µM; nearly all actives have a fitted effect of over 45% in size
Procedure, shortened: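 In quantitative HTS format, compounds at 15 concentrations were applied to HepG2 cells double-transfected with hCAR and CYP2B6-2.2kb under 50 nM CITCO stimulation; live-cell protease activity was read after 23 hr via CellTiter-Fluor.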

[5] = target: Nuclear receptor subfamily 1 group I member 3 (Homo sapiens) (UniProt Q14994); experiment: qHTS assay to identify small molecule antagonists of the constitutive androstane receptor (CAR) signaling pathway (AID 1224838); further: nearly all actives have a fitted effect of over 40% in size
Procedure, shortened: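 CITCO-stimulated (50 nM final) HepG2 cells stably transfected with hCAR and CYP2B6-2.2kb luciferase were exposed to compounds at 15 concentrations for 24 h at 37 C/5% CO2. A luciferase reagent was added and luminescence recorded after 30 min.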

[6] = target: Nuclear receptor subfamily 1 group I member 3 (Homo sapiens) (UniProt Q14994); experiment: qHTS assay to identify small molecule agonists of the constitutive androstane receptor (CAR) signaling pathway (AID 1224839); further: nearly all actives have a fitted effect of over 15% in size; further: potency means the concentration at half of the fitted maximal effect
Procedure, shortened: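 HepG2-CYP2B6-hCAR cells, 2500/well, 4 h pre-incubation; compounds 15 conc.; PK11195 0.75 uM final; 24 h, 37 C/5% CO2; ONE-Glo luciferase read.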

[7] = qHTS assay to identify small molecule antagonists of the estrogen related receptor signaling pathway with the pleiotropic PPARgamma coactivator (PGC) from Tox21 10K library - cell viability counter screen (AID 1224840; active means well fitted cell-killing curve with a large enough effect in the repeat runs, not every such curve was filed as active; further: nearly all actives have a fitted effect of over 40% in size)
Procedure, shortened: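 Viability counter screen, PGC/ERR cells: 17.5 h compound exposure at 37 C, CellTiter-Fluor fluorescence endpoint.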

[8] = qHTS assay to identify small molecule antagonists of the estrogen related receptor signaling pathway with the pleiotropic PPARgamma coactivator (PGC) from Tox21 10K library (AID 1224841; call rule not given here; further: actives are mostly falling curves and most rising ones were filed inactive; nearly all actives have a fitted effect of over 50% in size; further: potency means the concentration at half of the fitted maximal effect)
Procedure, shortened: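 In the PGC/ERR line, DMSO solutions of test chemicals are pin-delivered to 2,000 cells/well six hours after dispensing. Following eighteen hours' incubation, One-Glo reagent is added and luminescence recorded.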

[9] = qHTS assay to identify small molecule agonists of the estrogen related receptor signaling pathway with the pleiotropic PPARgamma coactivator (PGC) from Tox21 10K library (AID 1224842); further: nearly all actives have a fitted effect of over 15% in size
Procedure, shortened: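 Luminescence from One-Glo (30 min, room temperature) measured after PGC/ERR cells had 18 h at 37 C with pinned compound (23 nL in DMSO). Cells had been seeded at 2,000 per well and pre-incubated 6 h.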

[10] = target: Thyrotropin receptor (Homo sapiens) (UniProt P16473); experiment: qHTS assay to identify small molecule agonists of the thyroid stimulating hormone receptor (TSHR) signaling pathway (AID 1224843; calls by dose curve; further: nearly all actives have a fitted effect of over 45% in size)
Procedure, shortened: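 Agonist activity read as cAMP rise via d2/cryptate HTRF competition, 1 h room-temperature detection, in HEK293 cells expressing TSHR. Fifteen-point titrations, each run in triplicate, with a 30 min room-temperature incubation beforehand.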

Luciferin 4-monooxygenase (Photinus pyralis), sequence (P08659 whole entry, looked up): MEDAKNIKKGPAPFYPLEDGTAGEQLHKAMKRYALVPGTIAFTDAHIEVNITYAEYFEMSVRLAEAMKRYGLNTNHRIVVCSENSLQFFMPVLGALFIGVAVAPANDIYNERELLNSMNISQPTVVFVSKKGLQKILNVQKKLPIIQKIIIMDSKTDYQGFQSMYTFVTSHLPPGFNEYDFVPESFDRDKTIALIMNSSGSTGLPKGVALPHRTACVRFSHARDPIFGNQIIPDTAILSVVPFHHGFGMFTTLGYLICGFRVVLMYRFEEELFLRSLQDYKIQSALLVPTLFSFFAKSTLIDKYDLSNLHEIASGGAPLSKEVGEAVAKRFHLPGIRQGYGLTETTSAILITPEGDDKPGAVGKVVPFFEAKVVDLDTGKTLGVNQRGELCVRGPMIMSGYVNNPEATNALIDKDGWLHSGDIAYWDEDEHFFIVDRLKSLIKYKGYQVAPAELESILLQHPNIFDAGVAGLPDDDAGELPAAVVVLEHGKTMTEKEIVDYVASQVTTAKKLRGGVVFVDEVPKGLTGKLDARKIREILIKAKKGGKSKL
Nuclear receptor subfamily 1 group I member 3 (Homo sapiens), sequence (Q14994 whole entry, looked up): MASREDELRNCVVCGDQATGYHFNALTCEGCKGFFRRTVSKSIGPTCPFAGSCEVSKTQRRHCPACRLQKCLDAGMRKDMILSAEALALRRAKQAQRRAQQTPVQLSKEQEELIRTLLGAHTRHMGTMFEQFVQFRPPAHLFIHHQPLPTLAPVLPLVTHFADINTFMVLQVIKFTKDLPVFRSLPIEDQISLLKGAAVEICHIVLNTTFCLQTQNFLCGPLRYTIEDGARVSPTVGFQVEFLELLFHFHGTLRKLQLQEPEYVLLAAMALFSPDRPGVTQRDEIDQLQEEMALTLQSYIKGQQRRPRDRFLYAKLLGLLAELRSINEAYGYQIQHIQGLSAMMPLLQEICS
Thyrotropin receptor (Homo sapiens), sequence (P16473 whole entry, looked up): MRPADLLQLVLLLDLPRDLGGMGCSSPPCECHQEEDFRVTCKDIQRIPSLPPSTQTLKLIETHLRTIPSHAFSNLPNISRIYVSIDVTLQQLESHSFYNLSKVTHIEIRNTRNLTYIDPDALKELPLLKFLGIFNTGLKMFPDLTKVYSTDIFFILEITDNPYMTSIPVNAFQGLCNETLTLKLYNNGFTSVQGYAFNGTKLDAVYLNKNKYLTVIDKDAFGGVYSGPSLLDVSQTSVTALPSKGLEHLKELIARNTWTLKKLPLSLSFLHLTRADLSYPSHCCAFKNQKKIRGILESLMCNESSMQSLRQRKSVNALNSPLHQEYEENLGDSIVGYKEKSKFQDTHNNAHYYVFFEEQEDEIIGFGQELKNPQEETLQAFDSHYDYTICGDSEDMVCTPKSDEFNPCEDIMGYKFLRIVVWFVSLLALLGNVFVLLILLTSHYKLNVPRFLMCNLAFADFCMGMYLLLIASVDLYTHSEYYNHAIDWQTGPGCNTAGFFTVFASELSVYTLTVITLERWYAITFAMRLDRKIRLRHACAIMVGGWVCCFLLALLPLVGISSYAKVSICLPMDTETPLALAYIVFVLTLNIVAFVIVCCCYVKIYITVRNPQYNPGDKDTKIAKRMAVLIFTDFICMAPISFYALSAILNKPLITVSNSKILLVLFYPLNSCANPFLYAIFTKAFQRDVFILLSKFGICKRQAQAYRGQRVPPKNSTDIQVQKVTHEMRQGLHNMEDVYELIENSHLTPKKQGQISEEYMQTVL

Row | Structure (SMILES) | Potency [1] | Potency [2] | Potency [3] | Potency [4] | Potency [5] | Potency [6] | Potency [7] | Potency [8] | Potency [9] | Potency [10]
1 | CCCn1cnc2c1c(=O)n(CCCCC(C)=O)c(=O)n2C | inactive | inactive | inactive | inactive | inactive | inactive | inactive | inactive | inactive | inactive
2 | CCCCCCCCCCCCN1CCCCCC1=O | inactive | inactive | inactive | inactive | inactive | 61.1 µM (active) | inactive | inactive | inactive | 
3 | CC(C)(CO)[N+](=O)[O-] | inactive | inactive | inactive | inactive | inactive | inactive |  |  |  | 
4 | CCCCCCCC/C=C\CCCCCCCC(=O)OCC | inactive | inactive | inactive | inactive | inactive | inactive | inactive | inactive | inactive | inactive
5 | O=C(O)c1nc(Cl)c(Cl)c(Cl)c1Cl | inactive | inactive | inactive | inactive | inactive | 17.2 µM (active) | inactive | inactive | inactive | 
6 | Cc1ncc(CO)c(C=O)c1O | inactive | inactive | inactive | inactive | inactive | inactive | inactive | inactive | inactive | inactive
7 | C=C(C)C(=O)OCCOCC | inactive | inactive | inactive | inactive |  |  |  |  |  | 
8 | CCn1cc(C(=O)O)c(=O)c2cnc(N3CCNCC3)nc21 | inactive | inactive | inactive | inactive | inactive | inactive | inactive | inactive | inactive | 
9 | CCOC(=O)C(O)c1ccccc1 (configuration not stated) | inactive | inactive | inactive | inactive | inactive | inactive | inactive | inactive | inactive | 
10 | O=C(O)c1ccco1 | inactive | inactive | inactive | inactive |  |  |  |  |  | 
11 | C[Si](C)(CCCN)O[Si](C)(C)CCCN | inactive | inactive | inactive | inactive | inactive | inactive | inactive | inactive | inactive | inactive
12 | CCCCCCCCCCCc1ccccc1 | inactive | inactive | inactive | inactive | inactive | inactive | inactive |  |  | 
13 | C=C1[C@H]2CC[C@@H]3[C@H]2C(C)(C)CCC[C@]13C | inactive | inactive | inactive | inactive | inactive | inactive | inactive |  |  | 
14 | COc1cc2nc(Cl)nc(N)c2cc1OC | inactive | inactive | inactive | inactive | inactive | inactive | inactive |  |  | 
15 | COC(=O)c1ccc(I)cc1S(=O)(=O)NC(=O)Nc1nc(C)nc(OC)n1 | inactive | inactive | inactive | inactive | inactive | inactive | inactive |  |  | 
16 | O=C(OCCCCCCOC(=O)c1ccccc1)c1ccccc1 | inactive | inactive | inactive | inactive | inactive | inactive | inactive | inactive | inactive | 
17 | CC1=CC[C@H](C(C)C)C=C1 | inactive | inactive | inactive | inactive | inactive | inactive | inactive |  |  | 
18 | CNC(=O)CN(CCN(CCN(CC(=O)[O-])CC(=O)NC)CC(=O)[O-])CC(=O)[O-].O.[Gd+3] | inactive | inactive | inactive | inactive | inactive | inactive |  |  |  | 
19 | CC1=CC=C(C(C)C)CC1 | inactive | inactive | inactive | inactive | inactive | inactive | inactive |  |  | 
20 | CC(C)(O)c1ccc(CNC(=O)c2cccnc2Oc2ccc(F)cc2)cc1 | inactive | inactive | inactive | inactive | inactive | 27.3 µM (active) | inactive | 48.6 µM (active) | inactive | 
21 | C#CCN(C)CCCOc1ccc(Cl)cc1Cl | inactive | 15.5 µM (active) | inactive | inactive | inactive | 26.6 µM (active) | inactive |  |  | 
22 | Nc1cccc([N+](=O)[O-])c1 | inactive | inactive | inactive | inactive | inactive | inactive | inactive | inactive | inactive | 
23 | CC(C)(COC(=O)c1ccccc1)COC(=O)c1ccccc1 | inactive | inactive | inactive | inactive | inactive | inactive | inactive |  |  | 
24 | CC(=O)c1cccc([N+](=O)[O-])c1 | inactive | inactive | inactive | inactive | inactive | inactive | inactive |  |  | 
25 | CCN(CC)CCOC(=O)C(c1ccccc1)C1CCCCC1 (configuration not stated) | 29.8 µM (active) | inactive | inactive | inactive | inactive | inactive |  |  |  | 
